# Screening data as filed in PubChem.
# Only some compounds are listed: those with a hit (about 3% of all), similar ones and a draw of the others.
# HIF-2a block = HIF-2a inhibition; inhibition, % at 18.8 µM; 786-0 RCC cells HIF-2a reporter, luciferase luminescence, overnight; 0.72% of 360,000 active;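 active means inhibition of the luminescence signal of 40% or more relative to plate controls, in a single-dose primary screen at 18.75 µM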
# Peg3 promoter = inhibitors of Peg3 promoter; 1.7% of 360,000 active; HeLa PEG-Prom luciferase reporter, luminescence, overnight; inhibition, % at 20 µM;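 active means inhibition of at least 50% at 20 µM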
# EBV LMP1 NFkB = reduces LMP1-driven NF-kappaB luciferase signal | LMP1-induced NF-kappaB luciferase reporter cells, luminescence | 0.69% of 350,000 active | inhibition, % at 12.5 µM; in the data active means inhibition above about 41%; inconclusive means no clear call, values can overlap the other calls;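 further: 0% = neutral control wells and 100% = reference inhibitor control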
# TRPM1 prom inh = inhibitors of MITF-driven TRPM1 promoter in melanoma cells. inhibition, % at 12.5 µM. SK-MEL-5 TRPM1 promoter luciferase, 24 h. 0.83% of 330,000 active. AID 488899;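 active means mean inhibition across replicates of 60% or more, whatever share of single replicates reaches that level; inconclusive means some that reach 60%, reason not given; inactive means mean inhibition across replicates below 60%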
# CF NFkB inh = inhibitors of cystic fibrosis induced NF-kB. KKLEB NF-kB-GFP reporter, PAF-induced, GFP fluorescence overnight. inhibition, % at 5 µM. 0.86% of 360,000 active;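 active means at least 50% inhibition at 5 µM, scaled per plate between neutral and stimulator controls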;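 further: PAF is a Pseudomonas aeruginosa culture filtrate used as stimulus; plate controls were PAF-stimulated DMSO wells for no effect and unstimulated DMSO wells for full effect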
# KKLEB cytotox = CF airway cell cytotoxicity counter-screen; KKLEB CF airway cells viability, ATPlite luminescence, overnight; active compounds read low; cells stimulated with P. aeruginosa culture filtrate; activity change (cytotoxicity), % at 5 µM; 0.36% of 360,000 active;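 active means corrected activity change at or below -50% at 5 µM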
# * = called active by the depositor; ? = inconclusive; nt = no result given.
SMILES,HIF-2a block,Peg3 promoter,EBV LMP1 NFkB,TRPM1 prom inh,CF NFkB inh,KKLEB cytotox
O=C1CSC(c2ccc(F)cc2)N1c1ccccc1F (stereo not drawn),5,3,-1,-2,-16,7
CC(=O)Nc1ccc(OS(=O)(=O)c2ccccc2C)cc1,-34,-20,-11,-10,-6,3
O=C(CSc1nc2ccc(NC(=O)CSc3nnnn3-c3ccccc3)cc2s1)Nc1ccccc1,-7,35,-3,8,61*,-65*
O=C(NC(Nc1nc2ccc([N+](=O)[O-])cc2s1)(C(F)(F)F)C(F)(F)F)c1cccnc1,12,12,32,78*,55*,-48
CC(=O)OCCCNc1cc(SCc2ccco2)c2nonc2c1[N+](=O)[O-],-1,46,13,6,1,2
O=C(COC(=O)/C=C/C(=O)OCC(=O)NC12CC3CC(CC(C3)C1)C2)NC12CC3CC(CC(C3)C1)C2,29,103*,20,76*,41,-16
OCC1OC(n2cnc3c(NCc4ccccc4O)ncnc32)C(O)C1O (stereo not drawn),-25,71*,38,59,30,-54*
Cc1ccc(CNCc2cc3c(C(C)(C)C)nn(-c4ccccc4)c3[nH]c2=O)cc1,27,-25,-3,14,-4,-3
Cc1ccc(NC(=O)CSc2nsc(SCC(=O)Nc3ccc(C)cc3C)c2C#N)c(C)c1,2,77*,-5,21,-2,-8
Cc1cc(N)nc(=O)n1C1CC(O)C(CO)O1 (stereo not drawn),-1,-11,87*,15,1,1
Clc1ccc(C2Nc3cccc4cccc(c34)N2)c(Cl)c1,-9,11,-11,8,-6,-9
COc1ccc(CC(N)c2csc(NC(=O)NCc3ccccc3)n2)cc1 (stereo not drawn),4,22,nt,nt,6,-11
O=[N+]([O-])c1ccc(NN=Cc2ccccc2O)nc1,-310,-131,2,0,4,-10
Cc1csc(NC(=O)CSc2nsc(SCC(=O)Nc3nc(C)cs3)c2C#N)n1,-179,-179,-8,-1,13,-5
O=C(NCc1cccc(Cl)c1)c1ccc(S(=O)(=O)N2CCCCC2)cc1,5,11,8,nt,3,3
COC(=O)c1c(C)n(-c2ccccc2)c2ccc(O)cc12,9,22,6,6,26,7
O=C(NCCCN1CCCC1=O)C(=O)NCC1OCCCN1S(=O)(=O)c1ccccc1 (stereo not drawn),3,7,0,nt,0,2
CC(C)c1nnc(NC(=O)CCS(=O)(=O)c2nc(-c3cccs3)cc(C(F)(F)F)n2)s1,1,107*,-5,60,95*,-13
COCCNC(=S)N(C)[C@H]1C[C@H]2c3cc(Oc4ccccc4C)ccc3CCN2C(=O)[C@H]1[C@H](C)O,-8,-2,9,nt,2,3
COc1ccc(/C=N/NC(=O)c2ccc3ccccc3c2)cc1OS(=O)(=O)c1ccc(NC(C)=O)cc1,-14,62*,24,30,61*,-13
OCCN1CCN(Cc2cc(Cl)c3cccnc3c2O)CC1,7,17,23,8,-20,9
CSCCC(NS(=O)(=O)c1ccc2c(c1)OCCO2)C(=O)N(C)Cc1ccc(C)cc1 (stereo not drawn),14,18,3,9,6,-13
COc1ccc(C(=O)c2ccc(Cl)cc2)cc1,-155,-159,-17,-47,4,-13
CC(C)OC(=O)c1ccc(NCc2cc(O)ccc2O)cc1,35,46,-6,16,72*,-9
Cc1ccc2c(c1)c1c(n2CC(O)CNC2CCCCC2)CCCC1 (stereo not drawn),-13,102*,-85,12,15,1
SMILES,HIF-2a block,Peg3 promoter,EBV LMP1 NFkB,TRPM1 prom inh,CF NFkB inh,KKLEB cytotox
CCOC1=C2CN(S(=O)(=O)c3ccc(C)cc3)[C@H](c3cccc4ccccc34)C[C@H]2[C@H]2C(=O)N(c3ccccc3)C(=O)[C@H]2C1,13,5,nt,nt,-1,-8
Cc1cc2nc(C3CCCCC3)c(Cc3cccc(F)c3)n2c(C)c1Br,-7,1,nt,nt,36,1
O=C1CC(c2ccco2)Cc2nc(Nc3nc(-c4ccccc4)c4ccccc4n3)ncc21 (stereo not drawn),4,14,77*,-5,2,-4
COc1cccc(C(C)(O)c2nc(-c3cccc4cccnc34)cs2)c1 (stereo not drawn),6,-1,nt,nt,-10,2
c1ccc(-c2nnsc2-c2ccccc2)cc1,9,15,0,-10,17,-12
CCOC(=O)C1(C)CCN1C(=O)Cc1ccc(OC)cc1 (stereo not drawn),5,-4,nt,nt,-14,1
